Among the test systems are NCI-H23 lung; NCI-H226 lung; NCI-H322M lung; NCI-H460 lung; HOP-92 NSCLC; NCI-H522 lung; A549/ATCC NSCLC; 786-0 renal; COLO 205 colon; DU-145 prostate; K-562 leukemia; MALME-3M melanoma; MDA-MB-231 breast; RXF 393 renal; SF-268 CNS; SF-539 CNS; UACC-257 melanoma; M14 melanoma; HOP-62 NSCLC; SF-295 CNS.
Holding throughout (assay): NCI-60 one-dose screen, 48 h (100 = growth as untreated, 0 = no growth, -100 = all killed)
Common to all, as to details: 10 µM unless noted

Where “and” joins values, the source holds several entries; their conditions need not be identical. Equal values may be shown once. This is part of a sample that, as a whole, favours compounds with a hit. Of some 83,000 tested, about 20% had one in any assay.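 In brief: 96-well plates, 48 h treatment, single concentration, percent growth endpoint.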 Calls of active or inactive are those of the source. Rule for the calls: active = growth percent below 10; inactive = the rest.

Take `COc1cc2nc(N3CCC[C@@H](NC(=O)C4COc5ccccc5O4)C3)nc(N)c2cc1OC` (stereo not given in full): the growth in the test on NCI-H23 lung is 99.6% (inactive) and 99.7% (inactive); in the test with NCI-H226 lung it was 102% (inactive) and 99.7% (inactive); in the test on NCI-H322M lung, 96.1% (inactive) and 102% (inactive); in the test with NCI-H460 lung, 105% (inactive) and 107% (inactive); in the test on HOP-92 NSCLC, 87% (inactive) and 83% (inactive); in the test with NCI-H522 lung, 96.4% (inactive) and 93.9% (inactive). For the same molecule, the growth was 95.7% (inactive) and 93.9% (inactive) in the test with A549/ATCC NSCLC; 97.4% (inactive) and 96.9% (inactive) in the test with 786-0 renal; 108% (inactive) and 107% (inactive) in the test with COLO 205 colon; 107% (inactive) and 108% (inactive) in the test with DU-145 prostate; 97.1% (inactive) and 94.1% (inactive) in the test on K-562 leukemia; 101% (inactive) and 109% (inactive) in the test with MALME-3M melanoma. Also, the growth was 104% (inactive) and 106% (inactive) in the test with MDA-MB-231 breast; 105% (inactive) and 88.6% (inactive) in the test with RXF 393 renal; 105% (inactive) and 103% (inactive) in the test with SF-268 CNS; 104% (inactive) and 101% (inactive) with SF-539 CNS; 93.5% (inactive) and 92% (inactive) with UACC-257 melanoma; 105% (inactive) and 101% (inactive) in the test on M14 melanoma.

Consider `Cc1nn(-c2ccccc2)nc1C(=O)Nc1ccccc1C(=O)NCC1CC1`, for which the growth in the test on NCI-H226 lung is 98.1% (inactive) and 45.7% (inactive); in the test with NCI-H322M lung, 111% (inactive) and 76.7% (inactive); with HOP-62 NSCLC it was 96.7% (inactive) and 46.1% (inactive); in the test with NCI-H460 lung it was 94.3% (inactive) and 26.8% (inactive); with HOP-92 NSCLC, 75.8% (inactive); with NCI-H522 lung, 91.9% (inactive). In addition, the growth in the test with A549/ATCC NSCLC was 67.8% (inactive) and 38.7% (inactive); in the test with 786-0 renal it was 110% (inactive) and 35.1% (inactive); with COLO 205 colon, 95.3% (inactive) and 52.8% (inactive); in the test with DU-145 prostate, 109% (inactive) and 62.6% (inactive); in the test on K-562 leukemia, 91.4% (inactive) and 44.3% (inactive); in the test with MALME-3M melanoma, 135% (inactive) and 97% (inactive). Moreover, the growth in the test with MDA-MB-231 breast is 79.8% (inactive) and 23.6% (inactive); with RXF 393 renal, 105% (inactive) and 77.4% (inactive); in the test on SF-268 CNS it was 123% (inactive) and 91% (inactive); in the test on SF-295 CNS it was 114% (inactive) and 59.5% (inactive); in the test on SF-539 CNS, 88.8% (inactive) and 30.9% (inactive); with UACC-257 melanoma it was 111% (inactive). Moreover, in the test on M14 melanoma, the growth is 105% (inactive) and 81.8% (inactive).

Take `O=C(Nc1cccc(Cl)c1)c1cc2ccccc2cc1O`: the growth in the test with NCI-H226 lung is 45.8% (inactive) and 40.6% (inactive); in the test with NCI-H322M lung, 15% (inactive) and -3.24% (active); with HOP-62 NSCLC, 37.7% (inactive) and 15.1% (inactive); in the test with NCI-H460 lung, 5.98% (active) and 5.93% (active); in the test on HOP-92 NSCLC, -30.8% (active) and -32.5% (active); in the test on NCI-H522 lung, 1.12% (active) and 2.91% (active). For the same molecule, the growth in the test with A549/ATCC NSCLC was 20.7% (inactive) and 9.25% (active); in the test on 786-0 renal it was 53.6% (inactive) and 17.3% (inactive); with COLO 205 colon, 104% (inactive) and 42.6% (inactive); in the test with DU-145 prostate, 22.1% (inactive) and 25.1% (inactive); in the test on K-562 leukemia, 25.8% (inactive) and 10.5% (inactive); in the test on MALME-3M melanoma, 2.77% (active) and -9.95% (active). Moreover, the growth in the test with MDA-MB-231 breast is 27% (inactive) and -1.46% (active); in the test on RXF 393 renal, 18% (inactive) and 33% (inactive); in the test with SF-268 CNS it was 21.2% (inactive) and 24.4% (inactive); in the test on SF-295 CNS it was 13.5% (inactive) and 62.2% (inactive); in the test with SF-539 CNS, 28.4% (inactive) and 11.7% (inactive); in the test on UACC-257 melanoma, 5.37% (active) and -16.3% (active). Also, in the test on M14 melanoma, the growth is 48.4% (inactive) and 18.2% (inactive).

Consider `O=[N+]([O-])c1ccccc1N(S(=O)(=O)c1ccccc1)S(=O)(=O)c1ccccc1`, for which the growth in the test with NCI-H23 lung was 106% (inactive) and 95.9% (inactive); in the test on NCI-H226 lung, 113% (inactive) and 91.2% (inactive); in the test on NCI-H322M lung, 90% (inactive) and 95% (inactive); with NCI-H460 lung, 108% (inactive) and 114% (inactive); with HOP-92 NSCLC it was 92.8% (inactive) and 101% (inactive); with NCI-H522 lung, 94.7% (inactive) and 87.3% (inactive). In addition, the growth was 91.3% (inactive) and 80.2% (inactive) with A549/ATCC NSCLC; 109% (inactive) in the test with 786-0 renal; 129% (inactive) and 117% (inactive) in the test on COLO 205 colon; 118% (inactive) and 99.7% (inactive) in the test with DU-145 prostate; 93% (inactive) and 113% (inactive) in the test with K-562 leukemia; 120% (inactive) and 109% (inactive) in the test with MALME-3M melanoma. The growth in the test with MDA-MB-231 breast is 112% (inactive) and 96.5% (inactive); with RXF 393 renal, 119% (inactive) and 108% (inactive); with SF-268 CNS it was 96.3% (inactive) and 95.2% (inactive); with SF-295 CNS, 108% (inactive) and 77.6% (inactive); in the test with SF-539 CNS it was 117% (inactive) and 104% (inactive); in the test on UACC-257 melanoma it was 85.7% (inactive) and 92.4% (inactive). Further, in the test on M14 melanoma, the growth is 128% (inactive) and 98.6% (inactive).
